Inconclusive results are not listed. Activity calls are given as the source filed them. Unless noted, calls come from the whole dose curve.
Tests used:
[1] = Nuclear factor erythroid 2-related factor 2/antioxidant responsive element (Nrf2/ARE) small molecule agonists: qHTS cell viability counter screen in human keratinocytes (AID 1919968; active = well fitted curve in the direction sought with a large enough effect in the repeat runs; an effect the other way counts as inactive or inconclusive; note: nearly all actives have a fitted effect of over 55% in size)
In short: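 Parallel cytotoxicity read: KeratinoSens HaCaT cells, compound treatment 23 h, viability by CellTiter-Fluor fluorescence 1 h post-reagent.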

[2] = Nuclear factor erythroid 2-related factor 2/antioxidant responsive element (Nrf2/ARE) small molecule agonists: luciferase reporter gene qHTS assay in human keratinocytes (AID 1919969); note: nearly all actives have a fitted effect of over 35% in size
[3] = target: Gonadotropin-releasing hormone receptor (Homo sapiens) (UniProt P30968); test: Human gonadotropin-releasing hormone receptor (GnRHR) small molecule agonists, calcium flux assay in GnRHR-HEK293 cells (AID 1920063); note: nearly all actives have a fitted effect of over 35% in size
Gonadotropin-releasing hormone receptor (Homo sapiens), sequence (P30968 whole entry, looked up): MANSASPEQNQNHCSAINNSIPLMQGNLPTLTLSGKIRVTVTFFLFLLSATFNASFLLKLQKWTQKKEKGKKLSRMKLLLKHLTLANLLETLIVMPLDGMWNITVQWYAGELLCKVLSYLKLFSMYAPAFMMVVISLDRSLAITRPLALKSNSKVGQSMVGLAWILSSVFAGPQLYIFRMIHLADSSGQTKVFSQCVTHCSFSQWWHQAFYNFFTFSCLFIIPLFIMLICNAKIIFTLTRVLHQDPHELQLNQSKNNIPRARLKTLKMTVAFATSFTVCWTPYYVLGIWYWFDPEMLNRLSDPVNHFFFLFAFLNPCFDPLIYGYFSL
In short: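 Calcium flux, agonist mode, human GnRHR stably integrated in HEK293; dye 1 h at 37 C before compound; Ex/Em=480/540 kinetic read, 3 min; 15 concentrations, triplicate.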

[4] = target: KiSS-1 receptor (Homo sapiens) (UniProt Q969F8); test: Human kisspeptin (KISS1R) small molecule agonists, calcium flux assay in KISS1R-HEK293 cells (AID 1920064; active = well fitted curve in the direction sought with a large enough effect in the repeat runs; an effect the other way counts as inactive or inconclusive)
KiSS-1 receptor (Homo sapiens), sequence (Q969F8 whole entry, looked up): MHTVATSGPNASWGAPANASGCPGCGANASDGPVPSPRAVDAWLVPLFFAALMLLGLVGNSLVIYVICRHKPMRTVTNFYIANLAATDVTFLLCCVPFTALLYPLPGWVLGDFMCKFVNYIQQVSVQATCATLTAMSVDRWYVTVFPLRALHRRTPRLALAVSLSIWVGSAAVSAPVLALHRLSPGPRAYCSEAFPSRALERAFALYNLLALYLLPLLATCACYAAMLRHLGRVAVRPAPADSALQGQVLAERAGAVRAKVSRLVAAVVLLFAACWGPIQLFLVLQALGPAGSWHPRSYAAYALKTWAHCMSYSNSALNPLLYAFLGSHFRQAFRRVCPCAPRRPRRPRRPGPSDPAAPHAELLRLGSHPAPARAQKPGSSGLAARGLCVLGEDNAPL
In short: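 Triplicate 15-concentration series were applied to dye-loaded human KISS1R HEK293 cells, and agonist-evoked calcium fluorescence was captured for 3 min.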

[5] = G protein-coupled receptor (GPCR) small molecule agonists, calcium flux assay: HEK293 wild type cell line counter screen (AID 1920065)
In short: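 Non-specific calcium responders were flagged by adding DMSO-dissolved compounds to dye-loaded cells and reading 480/540 nm fluorescence each second for 3 min; ATP served as positive control.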

[6] = p53 small molecule agonists, cell-based qHTS assay with human liver microsomes (AID 1963577);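 note: p53 response element beta-lactamase reporter cells with liver microsomes plus NADPH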
In short: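 In this qHTS, p53 response-element beta-lactamase cells receive test compound together with a microsome/NADPH activating system (0.5 mg/mL final each) and are incubated 16 h at 37 C before LiveBLAzer fluorescence detection.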

[7] = p53 small molecule agonists, cell-based qHTS assay with rat liver microsomes (AID 1963578)
In short: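 Agonist mode in p53RE-bla reporter cells, with compounds co-incubated 16 h at 37 C alongside 0.5 mg/mL rat liver microsomes and 0.5 mg/mL NADPH (final), followed by a 2 h LiveBLAzer detection step.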

[8] = p53 small molecule agonists, cell-based qHTS assay with human liver microsomes: qHTS cell viability counter screen (AID 1963579); note: nearly all actives have a fitted effect of over 45% in size
In short: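 Metabolically activated exposure: compounds, human liver microsomes and NADPH (0.5 mg/mL final apiece) were added to p53RE-bla cells seeded 5 h earlier, left 16 h at 37 C, and then assessed for viability by CellTiter-Glo luminescence.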

[9] = p53 small molecule agonists, cell-based qHTS assay with rat liver microsomes: qHTS cell viability counter screen (AID 1963580); note: nearly all actives have a fitted effect of over 45% in size
In short: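 Rat liver microsome (0.5 mg/mL final) and NADPH (0.5 mg/mL final) co-incubation with compounds for 16 h at 37 C on HCT-116 p53RE-bla cells; cytotoxicity taken from intracellular ATP luminescence.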

[10] = p53 small molecule agonists, cell-based qHTS assay: qHTS cell viability counter screen (AID 1963581); note: nearly all actives have a fitted effect of over 45% in size
In short: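 Multiplexed with the reporter read, a CellTiter-Glo step (30 min, room temperature) gauges ATP-based viability of HCT-116 p53RE-bla cells after 16 h compound incubation at 37 C.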

[11] = p53 small molecule agonists, cell-based qHTS assay (AID 1963582; active = well fitted activation curve with a large enough effect in the signal ratio in the repeat runs, not every such curve was filed as active; the % refers to the signal ratio)
In short: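 Beta-lactamase reporter cells (p53RE-bla) treated with compounds for 16 h at 37 C; FRET substrate, 2 h, room temperature; fluorescence intensity.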

[12] = target: 5-hydroxytryptamine receptor 2A (Homo sapiens) (UniProt P28223); test: 5-hydroxytryptamine receptor 2A (HTR2A) small molecule antagonists, cell-based qHTS assay (AID 1963586); note: nearly all actives have a fitted effect of over 45% in size
5-hydroxytryptamine receptor 2A (Homo sapiens), sequence (P28223 whole entry, looked up): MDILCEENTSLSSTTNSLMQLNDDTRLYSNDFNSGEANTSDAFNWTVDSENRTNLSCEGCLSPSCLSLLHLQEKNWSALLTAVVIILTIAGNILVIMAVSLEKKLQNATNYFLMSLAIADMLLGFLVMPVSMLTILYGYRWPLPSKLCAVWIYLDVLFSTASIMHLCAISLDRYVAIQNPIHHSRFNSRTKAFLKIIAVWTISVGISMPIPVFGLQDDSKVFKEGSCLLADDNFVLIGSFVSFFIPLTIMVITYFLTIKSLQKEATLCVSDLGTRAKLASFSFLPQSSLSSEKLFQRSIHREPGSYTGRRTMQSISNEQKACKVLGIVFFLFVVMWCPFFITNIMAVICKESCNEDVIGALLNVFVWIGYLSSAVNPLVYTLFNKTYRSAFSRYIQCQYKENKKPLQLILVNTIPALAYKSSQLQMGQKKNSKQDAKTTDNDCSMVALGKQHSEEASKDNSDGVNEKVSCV
In short: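 CHO cells stably expressing human HTR2A were plated for 18 h at 37 C, then loaded with calcium dye for 1 h. Compounds were preincubated 5 min at room temperature before DOI (4 nM solution) was added. Kinetic fluorescence was read for 3 min.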

[13] = target: 5-hydroxytryptamine receptor 2A (Homo sapiens) (UniProt P28223); test: 5-hydroxytryptamine receptor 2A (HTR2A) small molecule agonists, cell-based qHTS assay (AID 1963587); note: nearly all actives have a fitted effect of over 30% in size
In short: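 Kinetic calcium-flux fluorescence (2 min, 1 sec intervals) after compound addition in agonist mode. HTR2A-CHO cells were cultured 18 h, then dye-loaded 1 h at 37 C.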

[14] = target: Muscarinic acetylcholine receptor M1 (Homo sapiens) (UniProt P11229); test: Cholinergic receptor muscarinic 1 (CHRM1) small molecule antagonists, cell-based qHTS assay (AID 1963588); note: nearly all actives have a fitted effect of over 40% in size
Muscarinic acetylcholine receptor M1 (Homo sapiens), sequence (P11229 whole entry, looked up): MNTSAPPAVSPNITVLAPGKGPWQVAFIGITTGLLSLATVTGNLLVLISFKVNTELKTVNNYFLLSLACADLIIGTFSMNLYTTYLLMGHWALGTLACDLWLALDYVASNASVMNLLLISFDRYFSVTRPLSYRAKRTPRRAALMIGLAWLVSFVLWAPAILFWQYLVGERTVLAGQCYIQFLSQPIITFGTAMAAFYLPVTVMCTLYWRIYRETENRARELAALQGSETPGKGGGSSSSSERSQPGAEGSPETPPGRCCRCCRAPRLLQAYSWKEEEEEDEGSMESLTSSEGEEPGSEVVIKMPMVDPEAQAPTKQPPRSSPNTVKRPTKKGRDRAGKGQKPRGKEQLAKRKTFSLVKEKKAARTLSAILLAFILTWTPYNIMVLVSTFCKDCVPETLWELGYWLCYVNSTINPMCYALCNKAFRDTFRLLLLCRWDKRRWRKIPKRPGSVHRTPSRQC
In short: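 Compounds were tested at 15 concentrations in three independent runs. Dye-loaded CHRM1-CHO cells were exposed 5 min at room temperature before stimulation by acetylcholine added at 50nM. Intracellular calcium was read kinetically on FDSS for 3 min.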

[15] = target: Muscarinic acetylcholine receptor M1 (Homo sapiens) (UniProt P11229); test: Cholinergic receptor muscarinic 1 (CHRM1) small molecule agonists, cell-based qHTS assay (AID 1963589); note: nearly all actives have a fitted effect of over 35% in size
In short: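 qHTS, 15-point titration, 3 independent runs: compounds pin-transferred onto dye-loaded CHRM1-CHO cells (human M1), calcium fluorescence followed every second to detect agonism.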

[16] = cAMP Responsive Elements (CRE) small molecule agonists, cell-based qHTS assay (AID 1963590)
In short: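 Quantitative HTS for CRE agonists: HEK 293T CRE-bla cells, overnight plating, 3 h compound incubation at 37 C/5% CO2, then 2 h room-temperature LiveBLAzer B/G FRET substrate loading.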

[17] = cAMP Responsive Elements (CRE) small molecule antagonists, cell-based qHTS assay (AID 1963591; active = well fitted inhibition curve with a large enough effect in the signal ratio in the repeat runs, not every such curve was filed as active; the % refers to the signal ratio)
In short: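 Fluorescence intensity from cleaved LiveBLAzer B/G substrate (2 h, room temperature) quantified CRE-bla activity in HEK 293T cells exposed 3 h to compound with 0.25 uM final NKH477.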

[18] = target: Beta-2 adrenergic receptor (Homo sapiens) (UniProt P07550); test: Adrenergic beta2 receptor (ADRB2) small molecule antagonists, cell-based qHTS assay (AID 1963592); note: series mostly up to about 92 µM; nearly all actives have a fitted effect of over 50% in size
Beta-2 adrenergic receptor (Homo sapiens), sequence (P07550 whole entry, looked up): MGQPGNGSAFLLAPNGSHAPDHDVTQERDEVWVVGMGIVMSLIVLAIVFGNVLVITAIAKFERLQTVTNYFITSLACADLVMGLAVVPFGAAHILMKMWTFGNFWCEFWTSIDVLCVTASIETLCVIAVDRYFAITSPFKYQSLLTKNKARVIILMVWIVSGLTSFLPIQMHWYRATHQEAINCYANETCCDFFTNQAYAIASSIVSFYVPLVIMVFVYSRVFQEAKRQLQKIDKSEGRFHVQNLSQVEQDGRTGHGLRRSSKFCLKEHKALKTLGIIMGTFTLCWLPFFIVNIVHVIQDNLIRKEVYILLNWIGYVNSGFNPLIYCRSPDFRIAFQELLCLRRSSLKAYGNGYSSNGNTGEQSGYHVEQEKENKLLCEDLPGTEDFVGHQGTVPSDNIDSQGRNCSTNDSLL
In short: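 Assay format: CHO-ADRB2 cells, 18-20hr seeding at 37C/5% CO2, then compound plus 1nM isoproterenol agonist mix for 0.5hr RT. Homogeneous time-resolved fluorescence cAMP detection after 1hr, expressed as 665/615 nm ratio.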

[19] = target: D(2) dopamine receptor (Homo sapiens) (UniProt P14416); test: Dopamine D2 receptor (DRD2) small molecule agonists, cell-based qHTS assay (AID 1963594); note: nearly all actives have a fitted effect of over 35% in size
D(2) dopamine receptor (Homo sapiens), sequence (P14416 whole entry, looked up): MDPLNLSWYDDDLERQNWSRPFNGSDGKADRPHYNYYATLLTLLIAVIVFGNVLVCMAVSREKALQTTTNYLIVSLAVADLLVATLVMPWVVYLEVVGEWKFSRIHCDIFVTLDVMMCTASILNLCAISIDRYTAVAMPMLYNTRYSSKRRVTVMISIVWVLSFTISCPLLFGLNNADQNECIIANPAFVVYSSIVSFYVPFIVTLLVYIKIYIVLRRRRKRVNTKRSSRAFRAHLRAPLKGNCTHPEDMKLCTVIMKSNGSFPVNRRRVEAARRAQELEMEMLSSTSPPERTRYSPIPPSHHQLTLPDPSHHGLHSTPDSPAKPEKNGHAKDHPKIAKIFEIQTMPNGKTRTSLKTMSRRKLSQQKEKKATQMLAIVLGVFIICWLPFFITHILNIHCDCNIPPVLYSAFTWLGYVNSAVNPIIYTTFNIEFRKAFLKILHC
In short: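 cAMP accumulation in DRD2-HEK293 cells measured by HTRF after 1 h detection; compounds added 10 min before NKH477 (200nM […]) forskolin-analogue stimulation, 30 min at room temperature, with Ro20-1724 present at 0.1 mM final.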

[20] = target: D(2) dopamine receptor (Homo sapiens) (UniProt P14416); test: Dopamine D2 receptor (DRD2) small molecule antagonists, cell-based qHTS assay (AID 1963595; active = well fitted inhibition curve with a large enough effect in the signal ratio in the repeat runs, with a control signal flat; the % refers to the signal ratio)
In short: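 Cells were plated and grown for 24 h at 37 °C. Ro20-1724 (0.1 mM final) went in first, then compound for 10 min. NKH477 (200 nM) with quinpirole (12 nM) followed for 30 min at RT, then HTRF detection reagents for 1 h.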

Measured: Potency

O=C1CC(=O)NC(=O)N1
inactive: all assays above

ClCC(Br)CBr (stereo not given)
inactive: all assays above

Cc1ncc2n1-c1ccc(Cl)cc1C(c1ccccc1F)=NC2
inactive: all assays above

CCCCC#N
inactive: all assays above

Cc1coc2c1CCC(C)C2 (stereo not given)
inactive: all assays above

CNC(C)(C)Cc1ccccc1
inactive: all assays above

NCCOS(=O)(=O)O
inactive: all assays above

Cc1cccc(C#N)c1
inactive: all assays above

Source: PubChem BioAssay (Tox21)
